TDP1 cell CPT = qHTS for Inhibitors of human tyrosyl-DNA phosphodiesterase 1 (TDP1): qHTS in cells in presence of CPT. chicken DT40 Tdp1-/-;hTDP1 cells + 20 nM CPT, ATP luminescence, 48 h. actives 12% (n = 420,000). AID 686979, 2013. Potency, µM (doses to about 46.2 µM), inactives show at the top dose activity change, negative = growth inhibition, usual class: inhibitors; further: potency means the concentration at half of the fitted maximal effect; nearly all actives have a fitted effect of over 55% in size
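Cell growth measured by CellTiter-Glo luminescence after a minimum 48 h, 37 C compound exposure with 20 nM CPT in Tdp1-knockout DT40 cells stably expressing hTDP1, seeded 400/well; qHTS titration format.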
HT1080 IDH1KD tx = qHTS for induction of synthetic lethality in tumor cells producing 2HG: qHTS for the HT-1080-IDH1KD cell line; actives 2% (n = 360,000); AID 686971, 2013; HT-1080 IDH1 knockdown viability, ATP luminescence, 48 h; Potency, µM (highest dose often 46.1 µM), for the others: at the highest dose activity, negative = toxicity, actives largely listed as cytotoxic;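 further: potency means the concentration at half of the fitted maximal effect; 0% = DMSO wells and -100% = cell-free medium wells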
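Cytotoxicity counter-line: IDH1KD HT-1080, 48 h, CellTiter-Glo. Curves classed by r2, magnitude and activity.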
ALOX12 inh = Primary qHTS assay for inhibitors of human arachidonate 12S-lipoxygenase (ALOX12): Round 2; Polyunsaturated fatty acid lipoxygenase ALOX12 (Homo sapiens), P18054; Potency, µM (titrated, usually from 108 µM), for inactives: at the highest dose activity change, negative = inhibition, hits mostly inhibitors; purified 12hLO, xylenol orange hydroperoxide absorbance; actives 1.1% (n = 580,000); further: potency means the concentration at half of the fitted maximal effect
Target sequence (P18054 whole entry, looked up): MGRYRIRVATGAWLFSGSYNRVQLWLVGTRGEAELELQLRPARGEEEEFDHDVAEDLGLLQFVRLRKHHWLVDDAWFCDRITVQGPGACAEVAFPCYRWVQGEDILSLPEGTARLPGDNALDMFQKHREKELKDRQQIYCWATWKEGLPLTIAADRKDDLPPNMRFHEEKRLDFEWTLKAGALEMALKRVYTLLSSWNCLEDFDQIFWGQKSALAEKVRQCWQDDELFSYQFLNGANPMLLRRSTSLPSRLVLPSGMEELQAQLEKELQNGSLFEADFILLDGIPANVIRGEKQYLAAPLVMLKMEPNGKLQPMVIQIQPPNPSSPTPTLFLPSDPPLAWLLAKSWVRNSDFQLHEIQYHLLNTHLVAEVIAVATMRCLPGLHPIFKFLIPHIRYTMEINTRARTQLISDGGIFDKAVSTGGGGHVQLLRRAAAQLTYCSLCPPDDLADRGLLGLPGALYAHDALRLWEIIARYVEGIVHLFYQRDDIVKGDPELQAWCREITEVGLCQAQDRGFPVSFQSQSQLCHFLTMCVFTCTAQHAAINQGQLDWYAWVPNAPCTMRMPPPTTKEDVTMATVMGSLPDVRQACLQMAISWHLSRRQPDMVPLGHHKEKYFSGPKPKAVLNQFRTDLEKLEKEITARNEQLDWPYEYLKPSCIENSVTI
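Hydroperoxide product was detected by ferrous iron/xylenol orange as the 573 to 405 nm absorbance ratio. Arachidonic acid at 40 uM (final) was turned over for 30 min at room temperature by 150 nM human 12hLO, pH 7.0 Hepes buffer, after 15 min compound preincubation.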
DT40 TDP1 no CPT = qHTS for Inhibitors of human tyrosyl-DNA phosphodiesterase 1 (TDP1): qHTS in cells in absence of CPT | AID 686978, 2013 | Potency, µM (doses to about 46.2 µM), for inactives: at the top dose activity change, negative = growth inhibition, most hits filed as inhibitors | actives 15% (n = 420,000) | DT40 Tdp1-/- hTDP1 cells, no CPT, ATP luminescence, 48 h; further: potency means the concentration at half of the fitted maximal effect; nearly all actives have a fitted effect of over 55% in size
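Seeded 400 DT40-hTDP1 cells/well (vehicle DMSO, no 20 nM CPT); pinned compounds; ≥48 hr at 37 °C; CellTiter-Glo luminescence as viability measure.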
HT1080NT lethal = qHTS for induction of synthetic lethality in tumor cells producing 2HG: qHTS for the HT-1080-NT fibrosarcoma cell line. HT-1080-NT fibrosarcoma viability, CellTiter-Glo ATP luminescence, 48 h. Potency, µM (doses to about 46.1 µM), without a hit: at the highest dose activity, negative = less viability, hits mostly cytotoxic. actives 1.6% (n = 360,000). AID 686970, 2013;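 further: NT is the 2HG producing partner of a matched IDH1 knockdown line; potency means the concentration at half of the fitted maximal effect; 0% = DMSO-treated cells and -100% = media-only wells without cells; nearly all actives have a fitted effect of over 55% in size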
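Viability by CellTiter-Glo luminescence after 48 h compound exposure at 37C of HT-1080-NT cells (750/well, RPMI, 5% FBS). % activity scaled between DMSO wells and medium-only wells, then curve-fitted and categorized by curve class.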
IL1B secr inh = qHTS for Inhibitors of Inflammasome Signaling: IL-1-beta AlphaLISA Primary Screen; activity change, % at 57.5 µM; actives 4.7% (n = 360,000); THP-1 LPS/ATP IL-1B secretion, AlphaLISA, 16 h; hits give low values; AID 743279, 2014; in the data active means activity change below about -50%; inconclusive means mostly about -30% to -49%
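THP-1 cells pretreated 1 hr with compounds (up to 57.5 uM final), then stimulated with LPS (250 ng/mL final) plus ATP (1.25 mM final); secreted IL-1B measured by AlphaLISA after 16 hr, decreased signal indicating inhibition.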
Numbers without * were called inactive; u = inconclusive; x = not tested or not shown; [ ] = dose if it differs, or a comment. Shown is part of a subset that was picked to be rich in hits. Unless noted, the call rests on the fitted dose curve; in most records, active means well fitted curve in the direction sought with a large enough effect; inconclusive means small, poorly fitted or top-dose-only effect, or another doubt; inactive means no such curve, though single readings can be large; an effect the other way counts as inactive or inconclusive. Unless noted, on the % scale 0 is the no-effect control and ±100 the full control effect.

SMILES | TDP1 cell CPT | HT1080 IDH1KD tx | ALOX12 inh | DT40 TDP1 no CPT | HT1080NT lethal | IL1B secr inh
C[C@H](c1ccccc1)N1C[C@@H](COCc2ccccc2)Oc2cc(N3CC[C@H](O)C3)ccc2S1(=O)=O | u | u | -3% | 16µM* | u | -1
COc1ccccc1-c1noc(CSc2nc3ccc(C)cc3[nH]2)n1 | u | x | 1% | 16µM* | x | x
C#CCN(C)Cc1nc(C2(O)CCN(C(=O)NCC=C)CC2)cs1 | x | x | 24%[176 µM] | x | x | x
O=C(C=Cc1ccccc1)Nc1ccccc1 | -29% | -7% | -14% | -25% | -11% | -69*
CN(C)Cc1nnc(C2CC(NC(=O)CC3Cc4ccccc4C3)C2)n1C (stereo not drawn) | x | x | 7% | x | x | x
COc1cccc(C(=O)Nc2nc(-c3ccc(S(=O)(=O)N4CCOCC4)cc3)cs2)c1 | 21µM* | -12% | -25% | 12µM* | -14% | u
Oc1ccc(Nc2nc(-c3cccnc3)cs2)cc1 | 21µM* | -11% | x | 23µM* | -6% | u
CCOC(=O)c1c(NC(C)=O)sc2c1CCC(C=O)=C2Sc1ccccc1 | 6.5µM* | 7.1µM* | u | 6.5µM* | 14µM* | -100*
CC1Sc2ccc(S(=O)(=O)CCC(=O)NCc3ccccc3)cc2NC1=O (stereo not drawn) | u | -1% | 0% | -1% | -9% | 16
COc1ccc(-c2nc(-c3ccc(F)cc3)cs2)cc1 | x | x | -26% | x | x | x
COc1ccc(Cl)cc1N(C)c1nc(N2CCN(S(=O)(=O)c3ccc(C)cc3)CC2)c2ccccc2n1 | 8.9µM* | 19% | x | 6.3µM* | -15% | x
Oc1ccc(C[C@@H]2CNCCN2CC2(c3ccccc3)CC2)cc1 | u | 2% | -12% | u | -11% | u
CCN(CCCNC(=O)c1ccc(Sc2ccc(F)cc2)c(NC(C)=O)c1)c1ccccc1 | u | x | -12% | u | x | x
CCN(Cc1ccccc1)C(=O)c1cc2cccc(OC)c2oc1=O | x | x | -5% | x | x | x
COc1cccc(C(=O)Nc2cc([N+](=O)[O-])ccc2N2CCN(C)CC2)c1 | u | u | 11% | -20% | -20% | -11
O=C(Nc1ccc(Br)cc1)c1cccc(N2C(=O)C3C4C=CC(C4)C3C2=O)c1 (stereo not drawn) | 23µM* | -7% | -7% | u | -8% | -23
CC(C)(CNC(=O)c1cc([N+](=O)[O-])ccc1N1CCC(Cc2ccccc2)CC1)N1CCOCC1 | u | -20% | 199% | u | -17% | -57*
COc1ccc(CN2CC[C@H]3C=CC[C@@H](C(=O)NCCc4ccccc4)[C@H]3C2=O)cc1OC | 14µM* | 4% | 34% | u | 19% | 0
COc1cc(CC(=O)N(c2ccccc2)c2nc(C)cs2)cc(OC)c1OC | u | 0% | -1% | u | 1% | 11
CC(C)CCNC(=O)c1cc2cc(S(=O)(=O)N3CCCCC3)ccc2n1C | u | x | -17% | u | x | x
CCCSCCCNC(=O)c1sc2nc(C)cc(C)c2c1-n1cccc1 | u | x | -26% | u | x | x
CC(=NNc1nc2ccccc2s1)c1ccncn1 | 0.1µM* | u | 20% | 0.15µM* | u | -94*
CC(CC(=O)Nc1ccc2c(c1)c(=O)n(C)n2Cc1ccc(F)cc1)c1ccccc1 (stereo not drawn) | 21µM* | u | -9% | 21µM* | u | 40
Cc1cc(C)nc(NC2=NCCN2C(=S)Nc2ccc(C)c(C)c2)n1 | 2% | u | u | u | 7% | x
COc1ccc(OC)c(C(O)c2ncc(-c3ccc(C(F)(F)F)cc3)[nH]2)c1 (stereo not drawn) | u | -9% | 13% | u | -16% | 24
Cc1cc2c(cc1C)-c1nnnn1C(N1CCCCC1)C(=O)N2 (stereo not drawn) | 15µM* | 1% | 8% | 9.2µM* | 1% | 29

Screening data: PubChem, National Center for Advancing Translational Sciences (NCATS)
